Measured values reported in the supplement of paper PMC8047044.
Counter-ions that a name gives are not always drawn.

Experiments:
[1] = tested on: Neuro-2a; assay: neurite formation score, plate-normalized to DMSO control mean 5.04 (score (0-8 scale)); higher = more or longer neurites; details: 1 µM
Method: (§1)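 Neuro-2a mouse neuroblastoma cells in PLL-coated 96-well plates were pre-treated for 1 h in DMEM(+) with each kinase inhibitor at 1 µM, then switched to serum-free DMEM(-) with inhibitor to induce neurite outgrowth and fixed about 2-3 h later. Three blinded observers scored neurite formation from 0 (no neurites) to 8 (long neurites on almost all cells).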

[2] = tested on: Neuro-2a; assay: as above; details: 0.1 µM
Method: as §1, with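 “at 0.1” for “at 1”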

Structure (SMILES) | neurite formation score [1] | neurite formation score [2]
CCN(CCO)CCCOc1ccc2c(Nc3cc(CC(=O)Nc4cccc(F)c4)[nH]n3)ncnc2c1 [Barasertib (AZD1152-HQPA)] | 4.69 | –
Nc1ncnc2n[nH]c(Nc3ccc(F)cc3)c12 | 4.88 | –
N[C@@H]1CCCN(c2c(/C=C3\SC(=O)NC3=O)cccc2-c2ccccc2)C1 | 5.36 | –
COC(=O)Nc1nc2cc(C(=O)c3cccs3)ccc2[nH]1 [Nocodazole] | 1.29 | –
COc1ccc(-c2ccc3c(N4CCOC[C@@H]4C)nc(N4CCOC[C@@H]4C)nc3n2)cc1CO | 4.57 | –
CC(C)(C)c1cc(NC(=O)Nc2ccc(-c3cn4c(n3)sc3cc(OCCN5CCOCC5)ccc34)cc2)no1 [Quizartinib (AC220)] | 4.57 | –
O=C(NCCCNc1nc(Nc2cccc(NC(=O)N3CCCC3)c2)ncc1I)c1cccs1 | 5.24 | –
COc1cc2/c(=N/c3ccc(Br)cc3F)nc[nH]c2cc1OCC1CCN(C)CC1 [Vandetanib (ZD6474)] | 4.8 | –
COc1ccc2c(c1)c(C1=C(c3c[nH]c4ccccc34)C(=O)NC1=O)cn2CCCN(C)C | 5.24 | –
Cc1ccc(Nc2nccc(N(C)c3ccc4c(C)n(C)nc4c3)n2)cc1S(N)(=O)=O [Pazopanib Hydrochloride] | 3.57 | –
COc1cc2c(Nc3ccc(NC(=O)c4ccccc4)cc3)ncnc2cc1OCCCN1CCOCC1 | 3.69 | –
COc1ccc(C(=O)Nc2sc3c(c2C(N)=O)CCCC3)cc1OC | 4.57 | –
NCC(=O)Nc1ccc(-n2nc(C(F)(F)F)cc2-c2ccc3c(ccc4ccccc43)c2)cc1 | 5.57 | –
O=c1cc(-c2ccccc2)oc2c(O)c(O)ccc12 [7,8-Dihydroxyflavone] | 4.21 | –
O=C(COc1ccc(Cl)cc1)NC1CCC(NC(=O)COc2ccc(Cl)cc2)CC1 (stereo not drawn) [ISRIB (trans-isomer)] | 4.54 | –
COc1ccc(Cl)cc1NC(=O)Nc1cc(C)nc2ccccc12 | 3.91 | –
Cn1c(Nc2ccc(C(F)(F)F)cc2)nc2cc(Oc3ccnc(-c4ncc(C(F)(F)F)[nH]4)c3)ccc21 | 4.24 | –
Cc1ccc(S(=O)(=O)/C=C/C#N)cc1 | 5.14 | –
O=C(NCCCNc1nc(Nc2cccc(CN3CCOCC3)c2)ncc1C1CC1)C1CCC1 | 5.02 | –
CN(C)S(=O)(=O)c1ccc2c(c1)/C(=C/c1cc3c([nH]1)CCCC3)C(=O)N2 | 4.54 | –

Structure (SMILES) | neurite formation score [1] | neurite formation score [2]
CCn1c2ccccc2c2cc(Nc3ccnc(NCCCN4CCOCC4)n3)ccc21 | 3.54 | –
C[C@@H](Oc1cc(-c2cnn(C3CCNCC3)c2)cnc1N)c1c(Cl)ccc(F)c1Cl [(R)-Crizotinib] | 4.91 | –
Cc1cc2c(F)c(Oc3ncnn4cc(OC[C@@H](C)O)c(C)c34)ccc2[nH]1 | 4.57 | –
CC(=O)Nc1cccc(-n2c(=O)n(C3CC3)c(=O)c3c(Nc4ccc(I)cc4F)n(C)c(=O)c(C)c32)c1 | 3.57 | –
CC(C)(CCCCCC(O)CCCCCC(C)(C)C(=O)O)C(=O)O | 0.138 | –
CNC(=O)c1cc(COc2nnc(Nc3ccc(Cl)cc3)c3ccoc23)ccn1 [Telatinib (BAY 57-9352)] | 4.96 | –
Cc1cnc(Nc2ccc(F)cc2Cl)nc1-c1c[nH]c(C(=O)N[C@H](CO)c2cccc(Cl)c2)c1 | 3.69 | –
Clc1ccc(Nc2nnc(Cc3ccncc3)c3ccccc23)cc1 [Vatalanib] | 4.69 | –
Nc1nc(Nc2ccc(S(N)(=O)=O)cc2)nn1C(=O)c1c(F)cccc1F | 5.02 | –
CN(C)c1nc2c(Br)c(Br)c(Br)c(Br)c2[nH]1 | 5.02 | –
COc1cc(Nc2nc3ccccc3nc2NS(=O)(=O)c2ccc(NC(=O)c3ccc(C)c(OC)c3)cc2)cc(OC)c1 | 4.57 | –
O=C1NC(=O)C(=Cc2ccc(-c3ccc(F)cc3)o2)S1 (stereo in doubt) | 4.54 | –
COc1cc2ncnc(Nc3cccc(Br)c3)c2cc1OC | 4.14 | –
CCN1CCN(c2ccc(Nc3cc(N(C)C(=O)Nc4c(Cl)c(OC)cc(OC)c4Cl)ncn3)cc2)CC1 | 3.8 | –
Nc1nc(N)c2nc(-c3cccc(O)c3)c(-c3cccc(O)c3)nc2n1 | 4.24 | –
C[C@H](NC(=O)/C(C#N)=C/c1cccc(Br)n1)c1ccccc1 | 4.36 | –
CCS(=O)(=O)c1cccc(-c2cc(C(=O)NC3CCN(C)CC3)c(C)c3[nH]c4ncc(C)cc4c23)c1 | 2.69 | –
CC(C)(C)n1nc(-c2ccc(Cl)cc2)c2c(N)ncnc21 | 4.24 | 3.88
O=C(Nc1cccc(Nc2ncc(Br)c(NCCc3cnc[nH]3)n2)c1)N1CCCC1 | 3.91 | 4.71
